About 83,000 compounds went through this panel and 20% of them were active in at least one assay; those are over-represented in the sample as a whole.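 Method: cells in 96-well plates; compound added at one concentration; 48 h incubation; percent growth measured; values under 10 scored active.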 A number with no mark means an inactive call. Activity calls are given as the source filed them.

The first assay has as its system T-47D breast. Description: NCI-60 one-dose screen, 48 h (100 = growth as untreated, 0 = no growth, -100 = all killed). As to conditions: 10 µM unless noted.
`COc1ccc2c(c1)C(=O)/C(=C/c1ccc(OCC(=O)Nc3nccs3)cc1)O2`: the growth is 75.2%.

For the compound `CN1C(=O)N(C)C2C1NN=c1s/c(=C\c3ccccc3)c(=O)n12` (centres undefined), the growth was 37.9%.

`O=S(=O)(NCCCNc1cc(-c2c(-c3cccc(O)c3)nc3sccn23)ccn1)c1cccc(Cl)c1`: the growth is 6.58% (active).

Turning to `Cn1ccc2c(c1=O)C(=O)c1nccc3c1c-2nc1ccccc13`, the growth was 84.9%.

With `Cc1ccc(Cl)c(NS(=O)(=O)c2ccc(-c3cnc(C4CC4)o3)cc2)c1`, the growth was 45%.

Take `Cn1cc(-c2csc(-c3cccc(F)c3)n2)c2cccnc21`: the growth is -47.9% [100 µM] (active).

`CC(C)Sc1nc(NNC(N)=S)c(C#N)c(-c2ccc(F)cc2)n1`: the growth is 83.2%.

`Cc1c(C(=O)OC(=NC2CCCCC2)NC2CCCCC2)sc2c1c(=O)nc1c(C#N)n[nH]n12`: the growth is 109%.

As to `C=C(C)[C@@H]1CC[C@]2(C(=O)NC3CCCCC3)CC[C@]3(C)[C@H](CC[C@@H]4[C@@]5(C)CCC(=O)C(C)(C)[C@@H]5CC[C@]43C)[C@@H]12`, the growth was 83.3%.

Turning to `Clc1cccc(Cl)c1C(Nc1nc2ccccc2s1)Nc1nc2ccccc2s1`, the growth was 95.7%.

In the case of `Cc1cc[c-]cc1.Fc1c[c-]c(-c2ccccn2)c(F)c1.[Pt+2].c1ccc(P(C[PH+](c2ccccc2)c2ccccc2)c2ccccc2)cc1`, the growth is 8.85% (active).

As for `O=C(O)c1ccc2c(c1)CCC2`, the growth was 106%.

For `C[C@H]1[C@H]2[C@H]3CC[C@@H]4[C@@]5(C)C/C(=C/c6ccco6)C(=O)C(C)(C)[C@@H]5CC[C@@]4(C)[C@]3(C)CC[C@]23CO[C@]1(C)[C@@H](C(=O)/C=C\c1ccco1)C3`, the growth was 80.3%.

With `CCOC(=O)c1ccc(N2NC(=O)/C(=C/c3ccc([N+](=O)[O-])o3)C2=O)cc1`, the growth was 109%.

For the compound `COc1ccc(-c2cc(-c3ccc(Nc4nc(Nc5ccc(Cl)cc5)nc(Nc5ccc(Cl)cc5)n4)cc3)nc(N)c2C#N)cc1`, the growth is 3.86% (active).

Regarding `O=C1/C(=C/c2ccc(F)cc2)C=C(c2ccccc2)N1CCc1ccccc1`, the growth is 52.1%.

For the compound `O=c1c2c3c(sc2n2c(-c4cn(-c5ccccc5)nc4-c4ccc(Cl)cc4)nnc2n1Cc1ccccc1)CCCC3`, the growth was 81.8%.

With `COC(=O)c1c2c(c[n+]([O-])c1C)C(=O)C=CC2=O`, the growth was -11.9% (active).

Turning to `Cc1ccc(-n2c(-c3ccccc3)c(-c3ccccc3)c3c(SCC(=O)n4[nH]c(N)cc4=O)ncnc32)cc1`, the growth is 76.6%.

On to `COc1cc(CCC[P+](c2ccccc2)(c2ccccc2)c2ccccc2)cc2c1OCO2`, for which the growth is 11.5%.

Take `COc1cccc(-c2nc3sccn3c2-c2ccnc(NCCNS(=O)(=O)c3cccc(Cl)c3)c2)c1`: the growth was 1.84% (active).

`CC1=C([Se]CC(OC(=O)[C@@H](CO)NC(=O)OC(C)(C)C)C(=O)NC(C)(C)C)C(=O)c2ccccc2C1=O` (some centres undefined): the growth was -54.1% (active).

As for `Cc1ccc(Cc2cnc(NC(=O)c3ccc4noc(-c5ccccc5)c4c3)s2)cc1`, the growth was 78.7%.

As for `N#CC1=C(/N=C/c2ccccc2)Oc2c(ccc3ccccc23)C1c1ccccc1` (centres undefined), the growth is 49.8%.

Consider `CC/C=C1/C(=O)C=C[C@@H]1C/C=C\CCCC(=O)O`, for which the growth is 71.8%.

`CC(=O)c1nc(Nc2ccc(C)cc2)sc1C`: the growth was 85.6%.

For `CC(=O)O[C@]1(C(C)=O)CCC2C3C[C@H](C)C4=CC(=O)CC[C@]4(C)C3CC[C@@]21C` (some centres undefined), the growth is 95.3%.

For `CC(=O)N1N=C(c2ccc(Nc3nc(Nc4ccc(F)cc4)nc(Nc4ccc(F)cc4)n3)cc2)CC1c1cccc([N+](=O)[O-])c1` (centres undefined), the growth is 80.3%.

Turning to `Cc1occc1-c1n[nH]c(=S)n1N1C(=O)CSC1=S`, the growth was 104%.

Take `COc1cccc(-c2nn(-c3ccccc3)cc2-c2ccnc(NCCCNC(=O)c3ccccc3)c2)c1`: the growth is 4.22% (active).

In the case of `COc1cc(/C=N/Nc2ncc(-c3cc4cc5c(cc4o3)OCO5)s2)cc(OC)c1OC`, the growth was 45.9%.

As for `O=C(Nc1ccccc1Cl)Oc1ccc(-c2ccccc2)cc1`, the growth is 106%.

`COc1nc(N(C)O)nc(N(C)O)n1`: the growth is 30.3%.

`CCN1CCN(c2nc(C)cc(NCc3cc(Nc4ccnc5cc(Cl)ccc45)ccc3F)n2)CC1`: the growth was -24.3% (active).

In the case of `CCN(CC)c1nc(SCC(=O)Nc2nc3ccc(C)cc3s2)nc(-c2ccccc2)c1C#N`, the growth is 75.8%.

`Cn1c(-c2c(N)n(Cc3cccnc3)c3nc(C#N)c(C#N)nc23)nc2ccccc21`: the growth was 92.1%.

For the compound `Cc1cc(NCc2cc(Nc3ccnc4cc(Cl)ccc34)ccc2F)nc(Cl)n1`, the growth is 28%.

The subject of a further assay is BT-549 breast. The assay is described as above. The settings on record: 10 µM unless noted.
As to `COc1ccc2c(c1)C(=O)/C(=C/c1ccc(OCC(=O)Nc3nccs3)cc1)O2`, the growth is -84.2% (active).

On to `CN1C(=O)N(C)C2C1NN=c1s/c(=C\c3ccccc3)c(=O)n12` (centres undefined), for which the growth was 55.5%.

For the compound `O=S(=O)(NCCCNc1cc(-c2c(-c3cccc(O)c3)nc3sccn23)ccn1)c1cccc(Cl)c1`, the growth is 21.5%.

Consider `Cn1ccc2c(c1=O)C(=O)c1nccc3c1c-2nc1ccccc13`, for which the growth is 87.4%.

As to `Cc1ccc(Cl)c(NS(=O)(=O)c2ccc(-c3cnc(C4CC4)o3)cc2)c1`, the growth was 34.5%.

On to `Cn1cc(-c2csc(-c3cccc(F)c3)n2)c2cccnc21`, for which the growth was -36.9% [100 µM] (active).

For `CC(C)Sc1nc(NNC(N)=S)c(C#N)c(-c2ccc(F)cc2)n1`, the growth is 104%.

As to `Cc1c(C(=O)OC(=NC2CCCCC2)NC2CCCCC2)sc2c1c(=O)nc1c(C#N)n[nH]n12`, the growth is 121%.

Take `C=C(C)[C@@H]1CC[C@]2(C(=O)NC3CCCCC3)CC[C@]3(C)[C@H](CC[C@@H]4[C@@]5(C)CCC(=O)C(C)(C)[C@@H]5CC[C@]43C)[C@@H]12`: the growth is 92.8%.

`Clc1cccc(Cl)c1C(Nc1nc2ccccc2s1)Nc1nc2ccccc2s1`: the growth is 92.1%.

`Cc1cc[c-]cc1.Fc1c[c-]c(-c2ccccn2)c(F)c1.[Pt+2].c1ccc(P(C[PH+](c2ccccc2)c2ccccc2)c2ccccc2)cc1`: the growth is 20.6%.

As to `O=C(O)c1ccc2c(c1)CCC2`, the growth is 96.6%.

As for `C[C@H]1[C@H]2[C@H]3CC[C@@H]4[C@@]5(C)C/C(=C/c6ccco6)C(=O)C(C)(C)[C@@H]5CC[C@@]4(C)[C@]3(C)CC[C@]23CO[C@]1(C)[C@@H](C(=O)/C=C\c1ccco1)C3`, the growth was 111%.

Turning to `CCOC(=O)c1ccc(N2NC(=O)/C(=C/c3ccc([N+](=O)[O-])o3)C2=O)cc1`, the growth is 99.7%.

As for `COc1ccc(-c2cc(-c3ccc(Nc4nc(Nc5ccc(Cl)cc5)nc(Nc5ccc(Cl)cc5)n4)cc3)nc(N)c2C#N)cc1`, the growth is -55.3% (active).

In the case of `O=C1/C(=C/c2ccc(F)cc2)C=C(c2ccccc2)N1CCc1ccccc1`, the growth is 79.3%.

For `O=c1c2c3c(sc2n2c(-c4cn(-c5ccccc5)nc4-c4ccc(Cl)cc4)nnc2n1Cc1ccccc1)CCCC3`, the growth is 103%.

As to `COC(=O)c1c2c(c[n+]([O-])c1C)C(=O)C=CC2=O`, the growth was 71.4%.

Regarding `Cc1ccc(-n2c(-c3ccccc3)c(-c3ccccc3)c3c(SCC(=O)n4[nH]c(N)cc4=O)ncnc32)cc1`, the growth was 99%.

For the compound `COc1cc(CCC[P+](c2ccccc2)(c2ccccc2)c2ccccc2)cc2c1OCO2`, the growth was 23.3%.

Turning to `COc1cccc(-c2nc3sccn3c2-c2ccnc(NCCNS(=O)(=O)c3cccc(Cl)c3)c2)c1`, the growth was 18.3%.

As for `CC1=C([Se]CC(OC(=O)[C@@H](CO)NC(=O)OC(C)(C)C)C(=O)NC(C)(C)C)C(=O)c2ccccc2C1=O` (some centres undefined), the growth was -100% (active).

Turning to `Cc1ccc(Cc2cnc(NC(=O)c3ccc4noc(-c5ccccc5)c4c3)s2)cc1`, the growth was 99.6%.

With `N#CC1=C(/N=C/c2ccccc2)Oc2c(ccc3ccccc23)C1c1ccccc1` (centres undefined), the growth was 4.18% (active).

For the compound `CC/C=C1/C(=O)C=C[C@@H]1C/C=C\CCCC(=O)O`, the growth was 76.5%.

`CC(=O)c1nc(Nc2ccc(C)cc2)sc1C`: the growth is 87.1%.

As to `CC(=O)O[C@]1(C(C)=O)CCC2C3C[C@H](C)C4=CC(=O)CC[C@]4(C)C3CC[C@@]21C` (some centres undefined), the growth is 63.6%.

Take `CC(=O)N1N=C(c2ccc(Nc3nc(Nc4ccc(F)cc4)nc(Nc4ccc(F)cc4)n3)cc2)CC1c1cccc([N+](=O)[O-])c1` (centres undefined): the growth was 102%.

As for `Cc1occc1-c1n[nH]c(=S)n1N1C(=O)CSC1=S`, the growth was 108%.

Take `COc1cccc(-c2nn(-c3ccccc3)cc2-c2ccnc(NCCCNC(=O)c3ccccc3)c2)c1`: the growth was 14%.

Turning to `COc1cc(/C=N/Nc2ncc(-c3cc4cc5c(cc4o3)OCO5)s2)cc(OC)c1OC`, the growth is 15.2%.

Take `O=C(Nc1ccccc1Cl)Oc1ccc(-c2ccccc2)cc1`: the growth is 113%.

With `COc1nc(N(C)O)nc(N(C)O)n1`, the growth was 12.4%.

With `CCN1CCN(c2nc(C)cc(NCc3cc(Nc4ccnc5cc(Cl)ccc45)ccc3F)n2)CC1`, the growth was 36.1%.

Take `CCN(CC)c1nc(SCC(=O)Nc2nc3ccc(C)cc3s2)nc(-c2ccccc2)c1C#N`: the growth was 93.3%.

On to `Cn1c(-c2c(N)n(Cc3cccnc3)c3nc(C#N)c(C#N)nc23)nc2ccccc21`, for which the growth is 115%.

Consider `Cc1cc(NCc2cc(Nc3ccnc4cc(Cl)ccc34)ccc2F)nc(Cl)n1`, for which the growth was 54.6%.
